The subject of one experiment is Staphylococcus aureus. To be noted: Concentration 32 ug.mL-1; ASSAY_TEST Inhibition of Bacterial Growth; detection method Absorption (OD600); MEDIA CAMHB; plate type 384well; NBS; CORNING #3640; time 18 hr.
The next experiment concerns Escherichia coli. To be noted: Concentration 32 ug.mL-1; ASSAY_TEST Inhibition of Bacterial Growth; detection method Absorption (OD600); MEDIA CAMHB; plate type 384well; NBS; CORNING #3640; time 18 hr.

Potency and affinity values are given separately.

On to `NNC(=O)Cc1c[nH]c2ccccc12`, for which the Inhibition in the experiment on Staphylococcus aureus is 10.37%; with Escherichia coli, 13.76%.
The corresponding values for `C#CCN(C)c1nc(NCC2CCN(Cc3ccccc3)CC2)c(C#N)c(-c2ccccc2)c1C#N.Cl` are 36.49% and -7.12%.
Take `CC1Cc2c(nc3c(c2N)CCCC3)NC1=O` (stereo not drawn): the Inhibition is given as 29.78% in the experiment with Staphylococcus aureus and -3.82% in the experiment on Escherichia coli.
The corresponding values for `CCOC(=O)c1cc2cc(O)ccc2n1C(=O)OC(C)(C)C` are 5.1% and 10.33%.
The corresponding values for `O=Cc1ccc(OCCO[N+](=O)[O-])cc1` are 6.78% and 18.31%.
As for `C#CCN(C)Cc1cc2cc(OCc3ccc(OC)c4ncccc34)ccc2n1C`, the Inhibition in the experiment with Staphylococcus aureus is reported as 3.95%; in the experiment on Escherichia coli, -18.67%.
For `CCOC(=O)C1=C(C)OC(N)=C(C#N)C1c1ccc(F)cc1` (stereo not drawn), the Inhibition with Staphylococcus aureus was 19.76%; in the experiment with Escherichia coli, -10.2%.
The corresponding values for `CSC1=NC2(CC2c2ccccc2)C(=O)N1` (stereo not drawn) are 10.34% and 2.43%.
On the same counts, the results for `CCOC(=O)C1=C(C)NC(N)=C(C#N)C1c1ccc(OC)cc1` (stereo not drawn) are 20.75% and -7.34%.
On the same counts, the results for `CNCc1cc2cc(OC)ccc2n1C.Cl` are 10.42% and -0.77%.
`COc1nc2nc3c(c(N)c2cc1C#N)CN(Cc1ccccc1)CC3`: the values for the Inhibition in the experiment on Staphylococcus aureus and in the experiment with Escherichia coli were 9.36% and 4.83%, respectively.
The corresponding values for `CC1Cc2c(Cl)nc3nc4c(c(N)c3c2NC1=O)CCCC4` (stereo not drawn) are 46.7% and -7.98%.
In the case of `C=C1CN(C)c2c(C#N)cc(C#N)c(=N)n21`, the Inhibition is 13.03% in the experiment on Staphylococcus aureus and -14.43% in the experiment on Escherichia coli.
On the same counts, the results for `COc1ccc(-c2cc(-c3cc4c(C)cc(C)cc4nc3Cl)cc(=O)[nH]2)cc1` are 21.85% and -16.03%.

The values are drawn from ChEMBL document CHEMBL4513135, “CO-ADD screening of IQOG CSIS (Spain) compounds”.
